# “And” between values parts separate entries of the source, which are not always exact repeats. Equal entries are not always repeated. A number with no mark means an inactive call. Records with an inconclusive call do not appear. Where a call stands in place of a potency, no number is given. The source made the active and inactive calls. Unless noted, calls come from the whole dose curve; as a rule, active = well fitted curve in the direction sought with a large enough effect in the repeat runs; inconclusive = weak or mixed curves; inactive = no such curve, though single readings can be large; an effect the other way counts as inactive or inconclusive.
# How the values were obtained:
# [1] = qHTS assay to identify small molecule agonists of H2AX (AID 1224845; active = well fitted activation curve with a large enough effect in the signal ratio in the repeat runs, not every such curve was filed as active; the % refers to the signal ratio)
# Procedure, shortened: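 Wild-type CHO-K1 cells, plated overnight, exposed 3hr at 37C to 15 concentrations (0.76% DMSO final). Lysed, then HTRF anti-pH2AX (S139) cryptate and anti-H2AX-d2 antibodies, 24 hr room temperature; 665/620 nm emission read.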
# [2] = qHTS assay to identify small molecule agonists of the hypoxia (HIF-1) signaling pathway (AID 1224846; active = well fitted activation curve with a large enough effect in the signal ratio in the repeat runs, not every such curve was filed as active; the % refers to the signal ratio)
# Procedure, shortened: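 ME-180 HRE-bla reporter cells; compounds in DMSO, 17 h at 37C; read-out beta-lactamase via CCF4-AM FRET.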
# [3] = qHTS assay to identify small molecule agonists of H2AX - cell viability counter screen (AID 1224847; calls by dose curve; note: top concentration of the series differs between compounds; nearly all actives have a fitted effect of over 30% in size)
# Procedure, shortened: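 For this counter screen, overnight-attached CHO-K1 cells received test compounds (15 concentrations, 0.76% DMSO final); 3 hr later at 37C, CellTiter-Glo reagent was added and luminescence recorded after 30 min at room temperature.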
# [4] = qHTS RealTime-Glo MT Cell Viability Assay in HepG2 cells - 24 hour (AID 1224867); note: nearly all actives have a fitted effect of over 50% in size
# Procedure, shortened: (§1)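 HepG2 cells (600/well) were dispensed with RealTime-Glo reagents, incubated 5 h at 37 °C, then treated with compounds in DMSO for up to 40 h. Nonlytic NanoLuc luminescence reflecting viable cells was read at each stated time point.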
# [5] = qHTS RealTime-Glo MT Cell Viability Assay in HEK293 cells - 32 hour (AID 1224868); note: top concentration of the series differs between compounds; nearly all actives have a fitted effect of over 50% in size
# Procedure, shortened: (§2)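 HEK293 cells seeded with NanoLuc/prosubstrate reagent, rested 5 h at 37 C, then dosed and kept at 37 C up to 40 h. Nonlytic real-time luminescence from viable cells read at 0, 8, 16, 24, 32 and 40 h.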
# [6] = A CellTox Green Cytotoxicity Assay to monitor cytotoxicity in HEK293 cells - 0 hour (AID 1224869); note: nearly all actives have a fitted effect of over 50% in size
# Procedure, shortened: (§3)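 Real-time, in one plate: 600 HEK293 cells/well with dead-cell DNA dye, pinned compound after 5 h, 37 C incubation over 40 h; viable cells give no appreciable fluorescence.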
# [7] = qHTS RealTime-Glo MT Cell Viability Assay in HepG2 cells - 40 hour (AID 1224870); note: nearly all actives have a fitted effect of over 50% in size
# Procedure, shortened: (§4)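 HepG2 cells (600/well) mixed with RealTime-Glo MT reagent, settled 5 h at 37 C/5% CO2 before compound addition. Nonlytic NanoLuc luminescence from viable-cell prosubstrate reduction read repeatedly during 40 h treatment at 37 C.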
# [8] = A CellTox Green Cytotoxicity Assay to monitor cytotoxicity in HEK293 cells - 40 hour (AID 1224871); note: nearly all actives have a fitted effect of over 45% in size
# Procedure, shortened: as §3
# [9] = qHTS RealTime-Glo MT Cell Viability Assay in HEK293 cells - 16 hour (AID 1224872)
# Procedure, shortened: as §2
# [10] = qHTS RealTime-Glo MT Cell Viability Assay in HepG2 cells - 8 hour (AID 1224873); note: nearly all actives have a fitted effect of over 55% in size
# Procedure, shortened: as §4
# [11] = qHTS RealTime-Glo MT Cell Viability Assay in HEK293 cells - 40 hour (AID 1224874); conditions: RealTime-Glo luminescence; max response: hits give low values; note: nearly all actives have a fitted effect of over 50% in size
# Procedure, shortened: (§5)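 Kinetic, non-lysing viability readout. Seed HEK293 (600/well) with reagent, incubate 5 h at 37 C/5% CO2, pin 23 nL compound in DMSO, incubate at 37 C, read luminescence at 0, 8, 16, 24, 32, 40 h.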
# [12] = A CellTox Green Cytotoxicity Assay to monitor cytotoxicity in HEK293 cells - 24 hour (AID 1224875); note: nearly all actives have a fitted effect of over 45% in size
# Procedure, shortened: as §3
# [13] = A CellTox Green Cytotoxicity Assay to monitor cytotoxicity in HepG2 cells - 16 hour (AID 1224876); note: nearly all actives have a fitted effect of over 45% in size
# Procedure, shortened: (§6)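 Cytotoxicity was tracked as dead-cell DNA fluorescence in HepG2 cells treated with test compounds at 37 C; each time-point value comes from one kinetic series spanning 0, 8, 16, 24, 32 and 40 h.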
# [14] = qHTS RealTime-Glo MT Cell Viability Assay in HepG2 cells - 32 hour (AID 1224877); note: nearly all actives have a fitted effect of over 55% in size
# Procedure, shortened: as §1
# [15] = A CellTox Green Cytotoxicity Assay to monitor cytotoxicity in HepG2 cells - 24 hour (AID 1224878); note: nearly all actives have a fitted effect of over 45% in size
# Procedure, shortened: as §6
# [16] = A CellTox Green Cytotoxicity Assay to monitor cytotoxicity in HepG2 cells - 40 hour (AID 1224879); note: nearly all actives have a fitted effect of over 40% in size
# Procedure, shortened: as §6
# [17] = qHTS RealTime-Glo MT Cell Viability Assay in HEK293 cells - 0 hour (AID 1224880)
# Procedure, shortened: as §5
# [18] = A CellTox Green Cytotoxicity Assay to monitor cytotoxicity in HEK293 cells - 32 hour (AID 1224881); note: nearly all actives have a fitted effect of over 40% in size
# Procedure, shortened: as §3
# [19] = qHTS assay to identify small molecule antagonists of the estrogen related receptor (ERR) signaling pathway from Tox21 library (AID 1224848); note: nearly all actives have a fitted effect of over 50% in size; note: potency is the fitted concentration of half-maximal effect
# Procedure, shortened: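 Compounds dissolved in DMSO are pin-transferred onto ERR reporter cells (2,000 per well) that have settled for 6 h at 37 C. Plates then incubate 18 h at 37 C before ONE-Glo luciferase reagent and a luminescence read 30 min later.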
# [20] = qHTS assay to identify small molecule agonists of the estrogen related receptor (ERR) signaling pathway from Tox21 library (AID 1224849; calls by dose curve; note: nearly all actives have a fitted effect of over 15% in size); conditions: ERR reporter cell line, ONE-Glo luciferase, 18 h; at 92.4 µM (top of the series)
# Procedure, shortened: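 Luciferase activity in ERR pathway reporter cells served as the agonist readout; exposure lasted 18 h at 37 C, with ONE-Glo detection after 30 min at room temperature.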
Compound,Potency [1],outcome [2],Potency [3],Potency [4],Potency [5],Potency [6],Potency [7],Potency [8],Potency [9],Potency [10],max response [11],Potency [12],Potency [13],Potency [14],Potency [15],Potency [16],outcome [17],Potency [18],Potency [19],"activity change, positive = activation [20]"
O=C([O-])c1ccccn1.O=C([O-])c1ccccn1.O=C([O-])c1ccccn1.[Cr+3],inactive,inactive,inactive,inactive,inactive,inactive,inactive,inactive,inactive,inactive,2.2%,inactive,inactive,inactive,inactive,inactive,inactive,inactive,–,–
CCCC[N+](CCCC)(CCCC)CCCC,inactive,inactive,inactive,inactive,–,inactive,inactive,inactive,–,inactive,–,inactive,inactive,inactive,inactive,inactive,inactive,inactive,inactive,-11.1%
OCCCl,inactive,inactive,inactive,inactive,inactive,inactive,inactive,inactive,inactive,inactive,0.0487%,inactive,inactive,inactive,inactive,inactive,inactive,inactive,–,–
Nc1cc(Cl)cc(C(=O)O)c1Cl,inactive,inactive,inactive,inactive,–,–,inactive,inactive,inactive,inactive,1.89% and 6.4%,inactive,inactive,inactive,inactive,inactive,inactive,inactive,inactive,4.39% and 3.97%
CCOP(=O)(O)C(N)=O,inactive,inactive,inactive,inactive,inactive,inactive,inactive,inactive,inactive,inactive,20.4%,inactive,inactive,inactive,inactive,inactive,inactive,inactive,–,–
COC1=CC(=O)O[C@@H](/C=C/c2ccc3c(c2)OCO3)C1,inactive,inactive,inactive,inactive,–,–,inactive,inactive,inactive,inactive,–,inactive,inactive,–,inactive,inactive,inactive,inactive,20.8 µM (active),-47.8%
CC(Cl)C(=O)O (stereo not drawn),inactive,inactive,inactive,inactive,inactive,inactive,inactive,inactive,inactive,inactive,19.1%,inactive,inactive,inactive,inactive,inactive,inactive,inactive,–,–
CCCCC(CC)COC(=O)c1c(Br)c(Br)c(Br)c(Br)c1C(=O)OCC(CC)CCCC (stereo not drawn),inactive,inactive,inactive,inactive,inactive,inactive,inactive,inactive,inactive,inactive,-1.1%,inactive,inactive,inactive,inactive,inactive,inactive,inactive,–,–
CN1C(=O)CN=C(c2ccccc2)c2cc([N+](=O)[O-])ccc21,inactive,inactive,inactive,inactive,inactive,inactive,inactive,inactive,inactive,inactive,-12%,inactive,inactive,inactive,inactive,inactive,inactive,inactive,–,–
O=C=NC1CCCCC1,inactive,inactive,inactive,inactive,–,–,inactive,inactive,inactive,inactive,8%,inactive,inactive,inactive,inactive,inactive,inactive,inactive,inactive,–
Clc1ccccc1,inactive,inactive,inactive,inactive,–,inactive,inactive,inactive,inactive,inactive,-1.5%,inactive,inactive,inactive,inactive,inactive,inactive,inactive,–,5.28%
CCCCCCCCCCCCCCCl,inactive,inactive,inactive,inactive,inactive,inactive,inactive,inactive,inactive,inactive,1.34%,inactive,inactive,inactive,inactive,inactive,inactive,inactive,–,–
COC1CC(=C(c2cccs2)c2cccs2)C[N+](C)(C)C1 (stereo not drawn),inactive,inactive,inactive,inactive,inactive,inactive,inactive,inactive,inactive,inactive,-21.7%,inactive,inactive,–,inactive,inactive,inactive,inactive,–,–
FC(F)OC(F)(F)C(F)Cl (stereo not drawn),inactive,inactive,inactive,inactive,inactive,inactive,inactive,inactive,inactive,inactive,–,inactive,inactive,inactive,inactive,inactive,inactive,inactive,–,–
c1ccc2sc(SNC3CCCCC3)nc2c1,inactive,inactive,inactive,inactive,inactive,–,inactive,inactive,inactive,inactive,-0.932% and 2.76%,inactive,inactive,inactive,inactive,inactive,inactive,inactive,–,–

# Reference: PubChem BioAssay (Tox21)
